Screens: PubChem BioAssay, The Scripps Research Institute Molecular Screening Center
A selection: hits, their analogues and other compounds. The true share with any hit is near 3.4%.
GPR151 ag – human GPR151 activation | Q8TDV0 | PathHunter beta-arrestin GPR151 cells, luminescence | activation, % at 11.2 µM | hit rate 1% among 650,000 | AID 1508602; in the data active = activation above about 4.9%;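 note: 0% = median of compound wells and 100% = cells with positive control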
FBW7 activator – activators of human E3 ligase FBW7; Q969H0; AlphaScreen FBW7–phospho-cyclin E peptide binding, activator screen; normalized activity (activation), % at 26.1 µM; hit rate 0.13% among 650,000; in the data active = normalized activity above about 1.9%;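 note: purified mutant Fbw7 with reduced substrate affinity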
TEAD-YAP inh – TEAD-YAP interaction inhibition. AID 1259422. hit rate 1.4% among 640,000. HEK-TIYL cells, TEAD-Gal4/YAP UAS-luciferase luminescence. inhibition, % at 9.12 µM; in the data active = inhibition above about 32%;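 note: 0% = median of test compound wells and 100% = reference inhibitor wells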
MITF primary – blocks human microphthalmia-associated transcription factor; O75030; AlphaScreen MITF homodimerization, bead proximity signal; inhibition, % at 2.6 µM; hit rate 0.91% among 650,000; in the data active = inhibition above about 50%;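 note: 0% = vehicle wells with protein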
GPR151 confirm – confirmation of human GPR151 activators; shares compounds with GPR151 ag; GPR151 PathHunter beta-arrestin cells, luminescence, 90 min; % of EA-reagent control over plate median; activation, % at 11.2 µM; 6,700 tested, under 10 active; AID 1508609;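 active = mean percent activation across replicates above the confirmation screen cutoff of 4.91%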
GPR119 counter – activates human GPR119 in a GPR151 counter-screen | activation, % at 11.2 µM | shares compounds with GPR151 ag | hit rate 0.3% among 6,700 | AID 1508611 | GPR119 PathHunter beta-arrestin cells, luminescence, 90 min; 0 = compound-well median, 100 = enzyme-acceptor control;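 active = mean percent activation in the counterscreen above 29.09%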;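 note: counterscreen on off-target GPR119 to flag nonselective hits from the GPR151 activator screen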
Target sequence (Q8TDV5 whole entry, looked up): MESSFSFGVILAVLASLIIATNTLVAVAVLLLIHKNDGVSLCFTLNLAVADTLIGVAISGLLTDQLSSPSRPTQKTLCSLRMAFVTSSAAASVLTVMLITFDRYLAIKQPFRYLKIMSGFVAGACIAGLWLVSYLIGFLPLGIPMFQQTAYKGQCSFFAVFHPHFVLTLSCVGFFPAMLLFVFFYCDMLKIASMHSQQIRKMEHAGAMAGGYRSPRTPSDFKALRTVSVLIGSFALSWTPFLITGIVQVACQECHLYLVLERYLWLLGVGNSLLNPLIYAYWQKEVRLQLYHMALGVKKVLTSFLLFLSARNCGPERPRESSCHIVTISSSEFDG
Starred values were filed as active, the others as inactive; nt = not tested or not shown; ! = repeats disagree.

SMILES | GPR151 ag | FBW7 activator | TEAD-YAP inh | MITF primary | GPR151 confirm | GPR119 counter
Cc1ccc(C2=CC(c3ccccc3)n3nnnc3N2)cc1 (centres undefined) | 7.3* | 0.1 | -12.5 | -3.5 | 0.3 | -1.4
Cc1ccc(Nc2ccc(NC(=O)Cc3ccccc3)cc2)nn1 | 0.7 | 0.0 | 7.9 | 5.0 | nt | nt
CC(=O)c1cccc(-c2nc(Nc3ccc(N4CCOCC4)cc3)c3[nH]cnc3n2)c1 | 0.5 | -0.1 | -1.5 | 3.2 | nt | nt
CCOC(=O)c1ccc(N2C(=O)CC(Cc3ccc(Cl)cc3)C2=O)cc1 (centres undefined) | 9.6* | -0.3 | -2.2 | -8.3 | -0.2 | 0.4
CCOC(=O)CCN(Cc1ccccc1F)S(=O)(=O)c1ccc(Br)cc1 | -1.0 | 0.2 | -8.0 | 14.8 | nt | nt
CCN(c1ccc(C)c(C)c1)S(=O)(=O)c1ccc2c(c1)oc(=O)n2C | -0.5 | 0.0 | 16.3 | 5.7 | nt | nt
Nc1ccccc1SC1=CS(=O)(=O)c2ccccc21 | -0.3 | 0.2 | -4.9 | 5.7 | nt | nt
FC(F)(F)c1ccc(Cl)c(NC2=NCCCCC2)c1 | 6.1* | -0.1 | 3.2 | 10.8 | -1.3 | -8.4
c1ccc2c(c1)nnn2C12CC3CC(CC(C3)C1)C2 | -0.6 | 0.1 | -5.3 | 11.4 | nt | nt
CCc1ccccc1NC(=O)c1sc2nc3c(cc2c1N)C(=O)CC(C)(C)C3 | -0.3 | -0.1 | 2.6 | 5.8 | nt | nt
CC(C(=O)N1c2ccccc2CC1C)N1CCN(c2ccccn2)CC1 (centres undefined) | 5.3* | 0.5 | 13.2 | 14.3 | 0.4 | -8.1
CN(C)c1cccc(Nc2nc(NCCO)c3ncn(-c4ccsc4)c3n2)c1 | -1.9 | 0.1 | 8.4 | 17.4 | nt | nt
O=C1/C(=C/c2ccco2)CCc2ccccc21 | -2.5 | 0.3 | -54.1 | 21.9 | nt | nt
Cc1ccc(-c2nc3cc(NC(=O)c4cc(Br)ccc4Cl)ccc3o2)cc1Br | 6.1* | -0.4 | 7.5 | 0.4 | 0.0 | 9.0
CCN(CC)C(=O)Cn1c(=O)n(-c2ccccc2)c(=O)c2oc3ccccc3c21 | 1.2 | -0.1 | 8.1 | -4.3 | nt | nt
COc1cc([N+](=O)[O-])cc2c1NC(c1cccnc1)C1CC=CC21 (centres undefined) | 5.2* | -0.4 | 0.3 | 6.7 | -0.4 | -7.2
COc1ccc(NC(=O)C(C)NS(=O)(=O)c2ccc(C)cc2)cc1OC (centres undefined) | 12.7* | 0.0 | 1.4 | 20.7 | 0.1 | 5.2
CN1C(=O)c2ccc(C(=O)Nc3ccc(Br)cc3C(=O)O)cc2C1=O | 7.9* | -0.2 | 8.6 | -1.9 | -0.3 | 2.0
Cc1ccc(-n2cc(-c3ccccc3)c3c(NCCC(c4ccccc4)c4ccccc4)ncnc32)cc1Cl | -0.9 | 0.0 | -9.4 | 3.8 | nt | nt
COc1ccc(CCN2CCC(NCc3cccc(N(C)C)c3)CC2)cc1 | 5.5*! | 0.4 | 4.6 | 12.8 | 0.3 | -3.7
CCOC(=O)CSc1nc2cc(C(=O)NC3CCCCC3)ccc2c(=O)n1CCc1ccccc1 | 5.1* | 0.3 | 13.3 | 17.3 | -0.5 | -1.4
O=C(Nc1ccc(Cl)c([N+](=O)[O-])c1)C1CC(=O)N(c2ccccc2F)C1 (centres undefined) | 3.4 | 0.0 | 0.8 | -10.0 | nt | nt
O=C(O)c1ccc(Cn2cnc3scc(-c4ccccc4)c3c2=O)cc1 | 5.2* | 0.0 | -0.8 | -0.4 | 0.2 | 7.2
COC(=O)c1c(NC(=O)c2ccc3c(c2)OCO3)sc(C)c1C | -0.3 | 0.1 | -8.8 | 0.5 | nt | nt
Cc1ccc(C2OC3(C(=O)c4ccccc4C3=O)C(c3ccccc3)C23C(=O)c2ccccc2C3=O)cc1 (centres undefined) | 0.5 | 0.0 | 9.1 | 0.9 | nt | nt
SMILES | GPR151 ag | FBW7 activator | TEAD-YAP inh | MITF primary | GPR151 confirm | GPR119 counter
CCOc1ccc(NC(=O)CSc2nc3ccccc3c(=O)n2NC(=O)c2ccccc2)cc1 | -2.0 | 0.2 | 2.3 | -31.5 | nt | nt
Cc1nc(SCc2cccc(Oc3ccccc3)c2)n[nH]1 | 7.9* | -0.1 | 25.8 | 2.3 | 0.1 | -1.2
CCOC(=O)c1c(C)oc2c1c1c(c3ccccc32)OCN(Cc2ccco2)C1 | 1.9 | -0.1 | -43.9 | 7.3 | nt | nt
O=C(N/N=C/c1cccc(O)c1)c1cnccn1 | -4.5 | 0.0 | -6.1 | -1.8 | nt | nt
COCc1c(C(=O)N/N=C/c2ccccc2Cl)nnn1-c1nonc1N | 0.9 | 0.0 | -5.0 | 5.8 | nt | nt
COCCCC1CCN(C(=O)CCc2nnc(CCc3ccccc3)o2)CC1 | 0.8 | 0.1 | -46.3 | 2.4 | nt | nt
Cc1cccc(NC(=O)CSc2nc3c(c(=O)n2-c2ccc(F)cc2)SCC3)c1 | 6.5* | 0.0 | 3.1 | -12.5 | 0.2 | -2.1
O=C1CCC(CCNCCOc2ccc(F)cc2)N1CC1CCCN(c2ncccn2)C1 (centres undefined) | 0.7 | -0.2 | 4.7 | -10.8 | nt | nt
COc1ccccc1CNC(=O)c1oc2ccc(S(=O)(=O)N3CCOCC3)cc2c1C | -0.1 | 0.0 | -13.2 | -0.3 | nt | nt
CCOc1cc(/C=C2\C(=O)NC(=O)N(c3cc(C)ccc3C)C2=O)ccc1O | 8.9* | -0.7 | 18.2 | -8.8 | -0.2 | 12.1
CN(Cc1c(C(=O)N2CCCC2)nc2sccn12)CC(O)c1ccccc1 (centres undefined) | 5.8* | 0.1 | 9.7 | 6.8 | 0.9 | 4.5
COc1ccc(C(=O)Oc2coc(CSc3nnc(NC(C)=O)s3)cc2=O)cc1 | 13.1* | -0.2 | -3.1 | -8.0 | 0.6 | 6.1
COC(=O)Nc1ccc(C(C)(C)C)cc1[N+](=O)[O-] | -1.9 | 0.5 | -4.6 | 13.9 | nt | nt
Cc1ccccc1Cn1c(=O)c2c(nc3n2CCCN3c2ccc(F)cc2)n(C)c1=O | 9.7* | -0.3 | 1.9 | -0.5 | -0.4 | 3.8
CCOC(=O)c1cnc2c(ccc3ccccc32)c1NCc1ccco1 | 5.8* | 0.9 | -5.8 | -1.3 | 0.5 | 5.9
COc1ccccc1C(=O)OCC(=O)c1ccc([N+](=O)[O-])cc1 | -0.6 | -0.3 | -7.2 | 6.4 | nt | nt
Cc1c(C(=O)Oc2ccc(Cl)cc2)sc2ncn(C)c(=O)c12 | -0.6 | 0.0 | -6.1 | 2.3 | nt | nt
COc1cccc(CN2CCN(C3CCCC3)C(CCO)C2)c1OC (centres undefined) | 0.7 | -0.1 | 10.9 | 5.0 | nt | nt
CC(C)CNc1nnnc2c1cnn2-c1ccccc1 | 9.6* | 0.0 | -38.9 | -2.9 | 0.7 | 3.5
COc1cccc(CNC(=O)c2cc3ccc(-c4ccncc4)nc3[nH]2)c1 | 5.2* | -0.2 | -13.8 | 4.5 | 0.1 | 2.3
CN1C(=O)N(C)c2cccc3cccc1c23 | -0.9 | -0.1 | -17.1 | 0.6 | nt | nt
Cc1ccc2nc(N3CCC(NCC(C)C)CC3)nc(C)c2c1 | 7.9* | -0.1 | -0.4 | -8.6 | 0.3 | -3.6
CCOc1ccccc1NC(=O)c1cc(OCC)c(OCC)c(OCC)c1 | -0.5 | 0.0 | 12.8 | 3.2 | nt | nt
Cc1cc(C(C)(C)C)cc(S(=O)(=O)Nc2ccc3c(c2)C(=O)NC3=O)c1C | 6.2* | 0.2 | -11.3 | -12.8 | -0.5 | -6.3
CC(=O)c1ccc(Nc2nc3ccccc3n3c(C)nnc23)cc1 | 7.3* | -0.1 | 11.6 | 3.4 | 0.7 | 0.1
